In article PMC12136788:
Changes are numbered by the printed parent chain. In all, about 5,800 sequences were measured (“enrichment r”: median about 0.54, highest 2% from about 16 on). The sample as a whole holds a higher share of the highest values than the screen did.

B1: chr11:10770493:10770605:+|CDS|ENSG00000198730|unk|FALSE|unique (ssRNA)
RNA: GGGAGUUCUACAGUCCGACGAUCACAUGUGGCACCCAGUGAUACAGUUCUUAUGUUUAAUGUGGCCUUGGUCCUGCAAAGAUUAGCUACCUCUGUCCUGAAAGAUGAAAAAAGUAAUCUGAAGGAAGUACUUAAUGCUGUGAACAACAGAGGAUUGAGCAUCA
B2: chr1:51919672:51919773:-|3pUTR|ENSG00000169213|unk|FALSE|unique (ssRNA)
RNA: GGGAGUUCUACAGUCCGACGAUCUAUUCUUUGCCUGCCCCUGGGGUUCUCUGCAGAUGGUCCCAGUAAUAGAUACUCAGCACUAGACUAACAUAACAGGUCACUACACGGGUGCAGAAUCACUUUACAAAAGAAGACUCUGUUCAACAGAGGAUUGAGCAUCA
B3: ENSG00000107863:be:win_5751|CDS|ENSG00000107863|bound_else_gene|NA|bound_elsewhere_windowed (ssRNA)
RNA: GGGAGUUCUACAGUCCGACGAUCACCUGACCAAAUAAACGGAGAAAGCUUCCAGAACGUGAGCAAAAAUGCUAGUUCUGCAGCGAAUGCCCAACCUCAUAAACUGUCUGAAACCCCAGGCAGUAAAGCAGAGUUUCAUCCCUGCAACAGAGGAUUGAGCAUCA
B4: chr1:113685846:113685948:+|3pUTR|ENSG00000081026|unk|FALSE|unique (ssRNA)
RNA: GGGAGUUCUACAGUCCGACGAUCUAUAUACACUUGAGGUUCUGAUUAGAGAAAGAUCUGUAAAUUGCUCAUUAUUUUUUAUAUAGAUAUUUAAAAAAAACAGUUUAUGGCCUGCAUUUCUUUUACUGUCACAUUGGUUUAAUGCAACAGAGGAUUGAGCAUCA
B5: chr21:14485227:14485911:-|three_prime_utr|ENSG00000155307|control|control|control (ssRNA)
RNA: GGGAGUUCUACAGUCCGACGAUCCCCAACUAUAUAUCUACAGAUGCAUUCCAUUUUAACUCUUCUUGAGCUAAAACGUCAAAUAGGAGAGGAAGAUAAGAUAAAUAUUUGUAAAUAAAACCUAAAGUUUAAAUGUUUUAAUCUCAACAGAGGAUUGAGCAUCA
B6: chr2:158176520:158176661:-|CDS|ENSG00000153237|control|control|control (ssRNA)
RNA: GGGAGUUCUACAGUCCGACGAUCGCUGUUGUUGCUCAAUUUGAUCCUGUUAGAAUGAUGUCAGAUACAAUGGCAUCAAAAGCUAGAAUGGGCAUUGAAAUUGAAGAAGAAUUUAUUCUUCAAAAGCCACUCUUCACAUUGAAUCAACAGAGGAUUGAGCAUCA
B7: chr2:151248206:151248307:-|3pUTR|ENSG00000184898|msi1|FALSE|unique (ssRNA)
RNA: GGGAGUUCUACAGUCCGACGAUCUUUUUUUAAAGCAAAGAUUAAAUUCCCAUGUAAAACCUUCCUCCCUAUACAAAAAAGAAUAGCAGCAUUUUUAUCUUCAAUGACAAAGAAUUGAGUCCAAGAAAAUACUGUAUAAACCUUCAACAGAGGAUUGAGCAUCA
B8: chr14:55048714:55048815:+|3pUTR|ENSG00000180008|msi1|FALSE|bound_elsewhere (ssRNA)
RNA: GGGAGUUCUACAGUCCGACGAUCUUUCUAAUUUUGAACAGAUGACUCAGUCCUAAAUCUUUGCCUUUAUUUCCUAUAAAAUGUAGGUGAUACUUGUAACUCGACUUCCUGGAGUUAAUUCUUCAGCAAGAGGUGACCCUGGGACAACAGAGGAUUGAGCAUCA
B9: chr9:72354534:72354635:-|3pUTR|ENSG00000107372|msi1|FALSE|unique (ssRNA)
RNA: GGGAGUUCUACAGUCCGACGAUCGUCCUAGUUUUUACUUUUAUUCUUAAAGCAUUCAGUUUUGCUUUCAAUUUUAUGUACCUUAGUUCUGAGUUAGACCUGCAGAUGUGUACAGAUAGUUCAUAUUUAUGUAUUGCACAUAAUCAACAGAGGAUUGAGCAUCA
B10: chr9:72354534:72354635:-|3pUTR|ENSG00000107372|msi1|total|mutant (ssRNA)
RNA: B9 RNA with U28C, A29C, U83C, A84C, U94C, A95C, U116C, A117C
B11: chr10:95311796:95311897:-|3pUTR|ENSG00000095637|unk|FALSE|unique (ssRNA)
RNA: GGGAGUUCUACAGUCCGACGAUCCAGACAUAGAUUUUUCUGUUCAUUUAUUUUUCUUCAUUGCAGUGGAUUGAUUUGAUAAAUAGAUGUGUUGAAUUACUACAUUUGCUGUACAUAUUAUUUAAUAAACUUUAUUCAGAAUUGCAACAGAGGAUUGAGCAUCA
B12: ENSG00000070961:be:win_5651|3pUTR|ENSG00000070961|bound_else_gene|NA|bound_elsewhere_windowed (ssRNA)
RNA: GGGAGUUCUACAGUCCGACGAUCGUUUCUAGUCUUGGUUUUGCCAUUAAUGUGCUGCAUGAUCUUGGGAAAAUCAUUUACCCUAAAUAAGGGUGGUGGACUAUCUUGAAGAACCCUUUCAACUCUAAAAAUUGACCCUAUCAACAACAGAGGAUUGAGCAUCA
B13: ENSG00000147536:stop:overlap|stop_codon|ENSG00000147536|stop_codon|NA|stop_codon (ssRNA)
RNA: GGGAGUUCUACAGUCCGACGAUCUCCGCUACGUCCUCAGCAGCUACUUGCGGUGUCGCCUCAUGAAGUUCCCAAACCAGAUCUAGAUUCUUACGUGUUUCUGAGAGUGAGAGAACGACAAGAAAACAUACUGGUAGAACCAGACAACAGAGGAUUGAGCAUCA
B14: ENSG00000198589:be:win_3651|CDS|ENSG00000198589|bound_else_gene|NA|bound_elsewhere_windowed (ssRNA)
RNA: GGGAGUUCUACAGUCCGACGAUCCCUCACUAGAGAAACCAAAUUAAUUAAUGAUUGUCAUGGUAGUGUCUCUGAGGCUUCUUCUGAGCAAAAGAUUGCGAAGUUGGAUGUUUCCAAUGUUGCUACAGAUACUGAGAGGCUGGACAACAGAGGAUUGAGCAUCA
B15: chr19:14119889:14120036:-|3pUTR|ENSG00000105011|msi1|total|mutant (ssRNA)
RNA: GGGAGUUCUACAGUCCGACGAUCAGCAGACCCACUCCAGCUUUCUGGUGUCACAGGCGGGAAUGUCCGUCCGCCGGCCGACUCCGAUCCCAUUUCUGUCCUGCUCCCAGGAAGAUUCUCCGGUCCUCUUCAAUCCAGCAGCCCCAACAGAGGAUUGAGCAUCA
B16: ENSG00000113300:stop:overlap|stop_codon|ENSG00000113300|stop_codon|NA|stop_codon (ssRNA)
RNA: GGGAGUUCUACAGUCCGACGAUCUGGAGCUCUUACUGCCUUUCCUGCCCCAAGUCAACGGCAUCCACCUUCCUGGCAGGAGGUAGUCAAGCACCUUCAGAGGACAGCCUUGAUUCACUUGUAAACUUGUGAAAAUCUGAACAUCAACAGAGGAUUGAGCAUCA
B17: ENSG00000165672:stop:overlap|stop_codon|ENSG00000165672|stop_codon|NA|stop_codon (ssRNA)
RNA: GGGAGUUCUACAGUCCGACGAUCCUCCUACGAUCAAGCCAAGUCCAGCUGCUUCCAAAGAGUACUUUCAGAAGGUAAAUCAGUAGAUCACCCAUGUGUAUCUGCACCUUCUCAACUGAGAGAAGAACCACAGUUGAAACCUGCCAACAGAGGAUUGAGCAUCA
B18: chr17:18209558:18209659:+|3pUTR|ENSG00000091542|msi1|FALSE|unique (ssRNA)
RNA: GGGAGUUCUACAGUCCGACGAUCGGUAGCUUCUAUCCACUCAGAUCCUGGAAGGCAGCAAGGUUUUGUGGAUCUAGAUUCAUUAGGAAUGUCUUCUUGUCAGCCAGGCCAGGACCCGGGCUUGCCAAGAGCAGAGGCCCUCCCCAACAGAGGAUUGAGCAUCA
B19: chr1:17068045:17068226:-|3pUTR|ENSG00000117115|msi1|FALSE|unique (ssRNA)
RNA: GGGAGUUCUACAGUCCGACGAUCCUCCUUCCACUGCCUUGACUUUCUUCCUUUUUAUUCCUGGUGCCAUCUGUCCAGGCAGCUAGACAAGAACUUGUUCGCCAGCAGCCAGAUUCAGGCCUUCCCAGGGGCAUAAUAAGUGACCAACAGAGGAUUGAGCAUCA
B20: chr2:1633339:1633490:-|3pUTR|ENSG00000130508|msi1|total|mutant (ssRNA)
RNA: GGGAGUUCUACAGUCCGACGAUCUUCAUAAGCCACAUUCCGAAACAGGUUUGCUUUCAGCUGUCACUUGCACACAUACUGCCCCGUUGUGAACCAAAUGUGAAAAAACCUCCUUCAUCCCAUUGUGUAUCUGAUACCUGCCGACAACAGAGGAUUGAGCAUCA
B21: chr19:14119889:14120036:-|3pUTR|ENSG00000105011|msi1|FALSE|unique (ssRNA)
RNA: GGGAGUUCUACAGUCCGACGAUCAGCAGACCCACUCCAGCUUUCUGGUGUCACAGGCGGGAAUGUUAGUUAGUAGGUAGACUUAGAUCCCAUUUCUGUCCUGCUCCCAGGAAGAUUCUUAGGUCCUCUUCAAUCCAGCAGCCCCAACAGAGGAUUGAGCAUCA
B22: chr20:50583650:50583751:+|3pUTR|ENSG00000196396|msi1|FALSE|unique (ssRNA)
RNA: GGGAGUUCUACAGUCCGACGAUCUUCCUAAGCCUGUUGCUGAAGUCAUUGUCGCUCAGCAAUAGGGUGCAGUUUUCCAGGAAUAGGCAUUUGCCUAAUUCCUGGCAUGACACUCUAGUGACUUCCUGGUGAGGCCCAGCCUGUCAACAGAGGAUUGAGCAUCA
B23: chr8:17644361:17644462:-|3pUTR|ENSG00000129422|msi1|FALSE|bound_elsewhere (ssRNA)
RNA: GGGAGUUCUACAGUCCGACGAUCCAACAUUGUGAUGUCAGUAUUUACUAAUCUACAUUCAGUGGCUGUACAAAUAACAGCUGUAGUAAGAAGAGAUUCAGGAUGCUAGAGGUGAAUAUUUGGGUCAUUUACAUGUACACUACACAACAGAGGAUUGAGCAUCA
B24: chr15:44665791:44665971:-|CDS|ENSG00000229474|control|control|control (ssRNA)
RNA: GGGAGUUCUACAGUCCGACGAUCGAUCUGUUUGUUCUGGAAUACGUGUAUGUGGGAAGUUGAAUCAUCAGACACUAGCUACAUAGACUAUGUUUACAGGGAUCCAGAGAGUCUGAAGACAUUUCUUAUGCCUUUAUAUAUUGGCAACAGAGGAUUGAGCAUCA
B25: chr4:75800632:75800752:+|CDS|ENSG00000138768|unk|total|mutant (ssRNA)
RNA: GGGAGUUCUACAGUCCGACGAUCAAACAACUGAUUGAGAAGAGGAUUGGCAAAGAGAAUUUCACCGAGAAACCCGGAUUUAUCCGCAAACAUGAGUUGUAUUCCAGAGCAUCUCAGAAACCCCAGCCAAACUUUCCCAGUCCACAACAGAGGAUUGAGCAUCA
B26: chr3:45095346:45095568:-|CDS|ENSG00000163814|control|control|control (ssRNA)
RNA: GGGAGUUCUACAGUCCGACGAUCAAACAGAGCCGCAAGUUUGUCCCUGGCUGUUUCGUGUGUCUAGAAUCUCGGACCUGCAGUAGCAACCUCACCCUGACAUCUGGCUCCAAACACAAAAUCUCCUUCCUUUGUGAUGAUCUGCAACAGAGGAUUGAGCAUCA
B27: chr1:17407970:17408071:-|3pUTR|ENSG00000179051|msi1|total|mutant (ssRNA)
RNA: GGGAGUUCUACAGUCCGACGAUCGGGUACCGUUCUGCUGACCCAGCUCCCUUCCGUCACGUUUGCUUGGCUCUGGUACCAAACCGUUGGGAUUACCGAAGAGUCCCCUUCCUUGCGUGUCAGCACGGAUGCUGUGACUGCCACCAACAGAGGAUUGAGCAUCA
B28: chr9:19276226:19276327:+|CDS|ENSG00000137145|unk|total|mutant (ssRNA)
RNA: GGGAGUUCUACAGUCCGACGAUCCUUUGUCGCCGCUGGUCUCACUGACACAUCUACUCUUUUGGAUCAAGAAAUAAAUCGUUCCGAUACUAAGUCAACUGGACCUAAAGCUCCAAUUACAGACAUUGCCAUUAUUAUCAAAUCCAACAGAGGAUUGAGCAUCA

Target: MSI1 full-length (mouse, UniProt Q61474 1-362)
Sequence (Q61474 whole entry): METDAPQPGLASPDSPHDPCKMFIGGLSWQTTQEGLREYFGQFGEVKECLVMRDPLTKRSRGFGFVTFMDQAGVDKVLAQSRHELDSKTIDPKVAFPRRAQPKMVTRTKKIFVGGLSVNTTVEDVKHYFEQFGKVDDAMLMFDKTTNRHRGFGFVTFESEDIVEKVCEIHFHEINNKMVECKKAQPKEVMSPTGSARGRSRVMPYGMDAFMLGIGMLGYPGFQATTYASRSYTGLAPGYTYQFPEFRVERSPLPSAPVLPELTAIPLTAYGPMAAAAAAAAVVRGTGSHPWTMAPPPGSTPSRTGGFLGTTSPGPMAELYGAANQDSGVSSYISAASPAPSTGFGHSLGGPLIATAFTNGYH
Experiment: nsRBNS (natural sequence RNA bind-n-seq); RBNS binding buffer (assumed for nsRBNS): 25 mM Tris pH 7.5, 150 mM KCl, 3 mM MgCl2, 0.01% Triton X-100, 500 ug/ml BSA, 20 U/ml SUPERase-In, 4 C; UNK is unkempt and MSI1 is Musashi-1; names of the RNAs are library labels; protein concentration not given here; high values mean tight binding

| Binder | binding signal [enrichment R] |
| --- | --- |
| B1 | 0.659 |
| B2 | 0.896 |
| B3 | 0.256 |
| B4 | 13.4 |
| B5 | 1.2 |
| B6 | 0.406 |
| B7 | 0.494 |
| B8 | 0.258 |
| B9 | 42.6 |
| B10 | 1.52 |
| B11 | 2.8 |
| B12 | 0.357 |
| B13 | 26.3 |
| B14 | 0.605 |
| B15 | 0.641 |
| B16 | 38.7 |
| B17 | 0.684 |
| B18 | 1.93 |
| B19 | 0.526 |
| B20 | 0.388 |
| B21 | 38.2 |
| B22 | 0.237 |
| B23 | 0.442 |
| B24 | 0.282 |
| B25 | 0.541 |
| B26 | 0.476 |
| B27 | 0.479 |
| B28 | 0.315 |
